Screening data from PubChem BioAssay.
GASC-1 inh = human JMJD2C demethylase inhibition; GST-JMJD2C(1-420) H3K9me3 demethylation, DELFIA europium; inhibition, % at 2.35 µM; 330,000 tested, 0.069% active;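 active = more than half of a compound's replicate wells show inhibition beyond 50%, single wells judged on their own value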;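 note: signal counts dimethyl H3K9 product captured on neutravidin plate; 0% = median of DMSO wells and 100% = 0.3 times that DMSO median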
Target sequence (Q9H3R0 1-420 limits assumed): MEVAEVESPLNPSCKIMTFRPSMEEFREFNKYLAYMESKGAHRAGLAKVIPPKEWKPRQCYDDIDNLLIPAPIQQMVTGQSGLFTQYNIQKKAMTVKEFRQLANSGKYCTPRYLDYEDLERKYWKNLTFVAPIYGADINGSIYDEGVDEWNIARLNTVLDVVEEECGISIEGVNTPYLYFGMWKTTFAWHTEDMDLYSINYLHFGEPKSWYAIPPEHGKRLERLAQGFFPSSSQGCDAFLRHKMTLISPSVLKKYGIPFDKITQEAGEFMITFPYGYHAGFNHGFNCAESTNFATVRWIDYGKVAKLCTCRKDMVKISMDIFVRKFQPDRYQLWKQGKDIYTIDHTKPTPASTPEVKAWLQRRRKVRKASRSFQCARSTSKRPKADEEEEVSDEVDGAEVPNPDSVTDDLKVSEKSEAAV
Granule exo inh = blocks lytic granule exocytosis; TALL-104 LAMP-1 surface exposure, flow cytometry; cells stimulated with thapsigargin and PMA; inhibition, % at 10 µM; 360,000 tested, 0.66% active; AID 651702;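 active = inhibition above about 55%, limit read from the data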
PfM18AAP inh = PfM18AAP enzyme inhibition. recombinant PfM18AAP, H-Glu-NHMec fluorogenic cleavage. inhibition, % at 7.35 µM. 290,000 tested, 1.2% active;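 active = inhibition above the campaign mean inhibition over all tested compounds plus 3 SD, cut at about 28% in these data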;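 note: 0% = plate median of test compound wells and 100% = 2 mM ZnCl2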
SMARCA2 activ = activators of SMARCA2 function; MG213 cells, MMTV-luciferase reporter, dexamethasone, overnight; activation, % at 9.1 µM; 370,000 tested, 1% active; in the data active = activation above about 7.8%;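 note: 0% = vehicle wells and 100% = reference activator wells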
ALR H2O2 inh = blocks human ALR sulfhydryl oxidase activity; P55789; purified ALR, DTT oxidation, H2O2 HRP-luminol luminescence; inhibition, % (concentration not given with the values); 290,000 tested, 3.8% active; AID 485317;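 active = mean replicate inhibition above about 79%, with every replicate also reaching it, limit read from the data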
beta cell repl = induces beta-cell replication in MIN6 cells. MIN6 cells proliferation, ATPlite luminescence, 48 h; cells starved in 0.2% serum; 100% = growth in 10% serum. proliferation, % at 10 µM. 330,000 tested, 0.29% active. AID 2380;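 active = compounds whose signal lies at least 3.5 SD above the mean of all wells on their plate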;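 note: 0% = DMSO-treated cells in low-serum medium and 100% = 10% serum control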
* = called active by the depositor; nt = no result shown. Most compounds without a hit are left out; they make up all but 5.4% or so of the library.

SMILES | GASC-1 inh | Granule exo inh | PfM18AAP inh | SMARCA2 activ | ALR H2O2 inh | beta cell repl
CN(C)c1ccc(NC(=O)CCN2CCN(c3ccccn3)CC2)cc1 | -13.5 | -0.7 | -9.7 | 0.7 | 99.0* | -2.5
Cc1nn2c(NCCCN(C)C)c3c(nc2c1-c1ccccc1)CCC3 | 9.3 | 5.8 | -1.1 | -3.0 | 87.8* | -5.6
CN1/C(=C/C2CC(=O)NC2=O)C(C)(C)c2ccccc21 (configuration not stated) | -1.3 | -7.8 | 2.1 | 4.0 | 98.4* | 0.5
CCOC(=O)[C@]12CCCCC/C=C\1N(CCc1ccc(Cl)cc1)C(=O)[C@H]2CC(=O)N1CCN(C(=O)C2CC2)CC1 | nt | nt | nt | 0.8 | nt | nt
COCCCNC(=O)C[C@H]1C[C@@]2(C(=O)OC)C(=C[C@H](C(C)(C)C)O[C@@H]2C)N(CCC2=CCCCC2)C1=O | nt | nt | nt | -2.6 | nt | nt
CC1=NN(C(N)=S)C(=O)C1N=Nc1ccc(C)cc1C (configuration not stated) | -3.4 | nt | 3.2 | 3.3 | 94.1* | -3.4
Cc1cc(N/N=C/c2ccc(O)cc2O)c2ccccc2n1 | -17.7 | 5.0 | 12.2 | -3.4 | 96.5* | -0.7
CCNc1nc(CSc2ccccc2)nc2sc(C)c(C)c12 | -6.0 | -0.4 | 2.9 | -0.8 | 82.8* | -1.3
NC(=O)c1ccsc1NC(=O)COC(=O)c1ccc(Cl)nc1 | 7.8 | -4.5 | nt | -1.1 | -1.3 | -2.4
Cc1ccc(-c2cc(C(=O)Nc3c(C)n(C)n(-c4ccccc4)c3=O)[nH]n2)c(O)c1C | -2.5 | -3.0 | 16.4 | -0.5 | 97.2* | -2.3
COC(=O)c1ccccc1NC(=S)NC(=O)c1ccccc1 | -11.3 | 1.6 | 10.4 | 1.6 | 98.2* | -3.0
COc1ccc(-c2nc(CS(=O)CC(=O)NCCN3CCCCCC3)c(C)o2)cc1OC (configuration not stated) | -4.0 | 16.5 | 6.4 | 0.0 | 99.6* | -2.4
O=S1(=O)CC2c3ccccc3CN2CN1CCc1ccccc1 (configuration not stated) | nt | nt | nt | -1.8 | nt | nt
CCNC(=O)N(C)[C@H]1C[C@H]2c3[nH]c4c(-c5ccccc5)cccc4c3CCN2C(=O)[C@H]1[C@H](C)O | nt | nt | nt | -4.3 | nt | nt
O=C(CSc1ncnc2ccccc12)Nc1ccc2c(c1)OCCO2 | -3.5 | -1.9 | -2.6 | 1.2 | 94.8* | 3.1
CN1CCN(C(=O)c2ccccc2NC(=O)c2sc3ccccc3c2Cl)CC1 | -4.4 | 8.8 | 2.9 | 2.8 | -5.3 | -4.3
Oc1ccc(Oc2ncc(Cl)cc2Cl)cc1 | 4.9 | -3.8 | -6.1 | -2.1 | 99.1* | -4.3
CCc1ccc(C2C3=C(CCCC3=O)OC3=C2C(=O)CCC3)cc1 | -1.4 | -0.7 | 2.1 | -1.3 | 9.8 | 2.8
Cc1ccc(NC(=O)N2CC(C)OC(C)C2)cc1[N+](=O)[O-] (configuration not stated) | nt | nt | nt | -1.6 | nt | nt
O=C(CSc1nnc(CNC(=O)c2ccccc2F)o1)c1ccc(Cl)cc1 | 22.1 | -1.6 | -1.8 | -8.1 | 99.0* | -2.4
CCCCC/C=C\C/C=C\C/C=C\C/C=C\CCCC(=O)O | nt | nt | nt | nt | 97.2* | nt
COC(=O)c1ccc(NC(=O)CSC2=NCCN2)cc1 | 1.7 | 1.9 | 5.8 | -0.6 | 98.9* | -1.4
Fc1ccc(N2CCN(C3=Nc4ccccc4Sc4ccccc43)CC2)cc1 | nt | nt | nt | -6.9 | nt | nt
CN(C(=O)c1ccccc1OCC(=O)Nc1ccc(Br)cc1)c1ccccc1 | nt | nt | nt | -4.5 | nt | nt
CC(C)Cn1nc(NC(=O)C2CCCO2)c2cc3ccccc3nc21 (configuration not stated) | -7.6 | 7.6 | -0.2 | -2.3 | -2.0 | 6.5*
SMILES | GASC-1 inh | Granule exo inh | PfM18AAP inh | SMARCA2 activ | ALR H2O2 inh | beta cell repl
Cc1[nH]c2ccccc2c1C(C[N+](=O)[O-])c1ccco1 (configuration not stated) | 10.6 | -1.2 | 5.6 | -0.6 | 20.6 | -1.1
COc1cccc(C(=O)N/N=C(\C)c2ccc(NC(=O)Cc3ccccc3)cc2)c1OC | -2.8 | -6.1 | 3.4 | -0.6 | -6.5 | 4.2
CC1(C)CC(=O)C(C(c2ccco2)C2C(=O)CC(C)(C)CC2=O)C(=O)C1 | -0.9 | -4.7 | 7.3 | -0.5 | 83.5* | -2.7
O=c1c(OC2OC(CO)C(O)C(O)C2OC2OC(CO)C(O)C(O)C2O)c(-c2ccc(O)cc2)oc2cc(O)cc(O)c12 (configuration not stated) | nt | 3.7 | nt | 0.7 | 22.8 | -1.0
Cc1ccccc1N1CCN(C(=O)CCn2nnc3ccccc32)CC1 | nt | nt | nt | 3.3 | nt | nt
CCOC1=C2[C@@H](CN(S(=O)(=O)c3ccc(C)cc3)[C@H]2c2cccc3ccccc23)[C@H]2C(=O)NC(=O)[C@H]2C1 | nt | 2.8 | nt | -0.1 | nt | nt
